Activity calls are given as the source filed them. The calls were made as follows: active = hit-call score of the fitted dose curve at least 0.9, where 1 is the maximum; inactive = score below 0.9.

The source of these data is PubChem BioAssay (EPA / NIEHS).

Details in all cases: mRNA level, 48 h; actives raise or lower the signal
Read-out in one test: BCL2L11 (gene 10018)
Briefly: LTEA_HepaRG_BCL2L11: Life Technologies and Expression Analysis (LTEA) Assay for Bcl-2 (BCL2L11) gene using HepaRG (AID 2283473). The gist of the method:
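BCL2L11 transcript levels are measured by Fluidigm qRT-PCR, normalized to three housekeeping genes. HepaRG cultures were plated 48 h, then treated 48 h with test chemical (top 100 uM, half-log, 0.5% DMSO vehicle); curves were fitted bidirectionally against DMSO.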

Read-out in test [1]: Apolipoprotein A-V (APOA5) gene, APOA5 (gene 116519)
The experiment in a line: LTEA_HepaRG_APOA5: Life Technologies and Expression Analysis (LTEA) Assay for Apolipoprotein A-V (APOA5) gene using HepaRG (AID 2283474). The essentials: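 APOA5 transcript levels were quantified by qRT-PCR, normalized to three housekeeping genes, after 48 h chemical treatment of HepaRG cells (8 points, 100 uM maximum, half-log steps, 0.5% DMSO). Curves fitted in both directions against vehicle.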

Read-out in test [2]: Apoptosis regulator Bcl-2 (Homo sapiens) (UniProt P10415)
Briefly: LTEA_HepaRG_BCL2: Life Technologies and Expression Analysis (LTEA) Assay for Bcl-2 gene using HepaRG (AID 2283475). The gist of the method: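 Differentiated human HepaRG cells in serum-free induction medium exposed 48 h, in duplicate, to 8-point half-log series from 100 uM in 0.5% DMSO. BCL2 mRNA by qRT-PCR (TaqMan/Fluidigm), normalized to ACTB, GAPDH, POLR2A; bidirectional fit against DMSO.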

Read-out in test [3]: Bcl-2 (BID) gene, BID (gene 637)
Briefly: LTEA_HepaRG_BID: Life Technologies and Expression Analysis (LTEA) Assay for Bcl-2 (BID) gene using HepaRG (AID 2283476). The essentials: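 Gene expression by qRT-PCR in HepaRG cells after 48 h exposure, duplicate wells, eight half-log concentrations topping at 100 uM in 0.5% DMSO. Normalized to ACTB, GAPDH, POLR2A; bidirectional fitting relative to DMSO.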

Read-out in another test: Caspase-3 (Homo sapiens) (UniProt P42574)
Briefly: LTEA_HepaRG_CASP3: Life Technologies and Expression Analysis (LTEA) Assay for cysteine-aspartic acid protease (CASP3) using HepaRG (AID 2283477). The gist of the method:
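Expression of CASP3 was quantified by TaqMan qRT-PCR against three housekeeping genes (ACTB, GAPDH, POLR2A), bidirectionally versus 0.5% DMSO. HepaRG cultures received compounds in duplicate, top 100 uM with half-log steps, for 48 h in serum-free induction medium.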

Read-out in test [4]: Cytochrome P450 (CYP24A1), CYP24A1 (gene 1591)
The experiment in a line: LTEA_HepaRG_CYP24A1: Life Technologies and Expression Analysis (LTEA) Assay for Cytochrome P450 (CYP24A1) using HepaRG (AID 2283478). The gist of the method: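 mRNA of CYP24A1 quantified by TaqMan qRT-PCR (ACTB/GAPDH/POLR2A normalization) after 48 h chemical exposure of HepaRG cells, top concentration 100 uM, half-log steps, 0.5% DMSO vehicle, duplicates. Curves fitted bidirectionally against DMSO baseline.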

Read-out in test [5]: Cytochrome P450 (CYP1A2), CYP1A2 (gene 1544)
Briefly: LTEA_HepaRG_CYP1A2: Life Technologies and Expression Analysis (LTEA) Assay for Cytochrome P450 (CYP1A2) using HepaRG (AID 2283479). The essentials:
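CYP1A2 transcript measured by TaqMan qRT-PCR against three housekeeping genes after 48-hour chemical exposure of HepaRG cells. Eight-point half-log series topping at 100 uM in 0.5% DMSO, duplicates; gain or loss fitted relative to vehicle.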

Read-out in test [6]: cysteine-aspartic acid protease (CASP8), CASP8 (gene 841)
Briefly: LTEA_HepaRG_CASP8: Life Technologies and Expression Analysis (LTEA) Assay for cysteine-aspartic acid protease (CASP8) using HepaRG (AID 2283480). The gist of the method: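 HepaRG, 48 h exposure, duplicate wells; 8 conc, half-log from 100 uM, 0.5% DMSO. Serum-free induction medium. CASP8 mRNA by TaqMan qRT-PCR, norm. ACTB/GAPDH/POLR2A; gain/loss fitted vs DMSO.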

Read-out in test [7]: Cytochrome P450 (CYP2B6), CYP2B6 (gene 1555)
Briefly: LTEA_HepaRG_CYP2B6: Life Technologies and Expression Analysis (LTEA) Assay for Cytochrome P450 (CYP2B6) using HepaRG (AID 2283481). The essentials:
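CYP2B6 transcript level quantified by qRT-PCR against three housekeeping genes, fitted bidirectionally relative to DMSO. HepaRG cultures received chemicals for 48 h, 8-point half-log series from 100 uM in 0.5% DMSO, duplicate wells, serum-free induction medium.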

Read-out in test [8]: Cytochrome P450 2C19 (Homo sapiens) (UniProt P33261)
Briefly: LTEA_HepaRG_CYP2C19: Life Technologies and Expression Analysis (LTEA) Assay for CYP2C19 using HepaRG (AID 2283482). The gist of the method: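 CYP2C19 transcript levels by qRT-PCR, normalized to three housekeeping genes, in HepaRG cells after 48 h chemical exposure. Eight-point half-log series topping at 100 uM, 0.5% DMSO vehicle. Increases and decreases both fitted against DMSO.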

Read-out in a further test: CYP2C8 (gene 1558)
The experiment in a line: LTEA_HepaRG_CYP2C8: Life Technologies and Expression Analysis (LTEA) Assay for CYP2C8 using HepaRG (AID 2283483). The essentials: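 CYP2C8 mRNA induction or loss, by qRT-PCR normalized to ACTB/GAPDH/POLR2A, is read in HepaRG cells after 48 h treatment. Concentrations run from 100 uM down in half-log dilutions, with 0.5% DMSO as vehicle and baseline.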

Read-out in a further test: CYP2C9 (gene 1559)
The experiment in a line: LTEA_HepaRG_CYP2C9: Life Technologies and Expression Analysis (LTEA) Assay for CYP2C9 using HepaRG (AID 2283484). The essentials: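 Cells plated 48 h, switched to serum-free induction medium, then treated in duplicate for 48 h at eight concentrations (max 100 uM, 0.5% DMSO). RNA then analysed by qRT-PCR for CYP2C9; curves fitted in both directions relative to DMSO.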

Read-out in another test: CYP2E1 (gene 1571)
Briefly: LTEA_HepaRG_CYP2E1: Life Technologies and Expression Analysis (LTEA) Assay for CYP2E1 using HepaRG (AID 2283485). The gist of the method: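 HepaRG cells, plated 48 h, then exposed 48 h in serum-free induction medium to eight half-log concentrations from 100 uM in 0.5% DMSO, duplicate. CYP2E1 mRNA by qRT-PCR, normalized to ACTB/GAPDH/POLR2A; bidirectional fit versus DMSO.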

Read-out in another test: CYP4A11 (gene 1579)
Briefly: LTEA_HepaRG_CYP4A11: Life Technologies and Expression Analysis (LTEA) Assay for CYP4A11 using HepaRG (AID 2283486). The gist of the method:
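Readout is CYP4A11 transcript level by qRT-PCR, normalized to three housekeeping genes and fitted bidirectionally against 0.5% DMSO. Human HepaRG cells were treated 48 h, in duplicate, with an 8-point half-log series topping at 100 uM.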

Read-out in test [9]: Cytochrome P450 3A4 (Homo sapiens) (UniProt P08684)
Briefly: LTEA_HepaRG_CYP3A4: Life Technologies and Expression Analysis (LTEA) Assay for CYP3A4 using HepaRG (AID 2283487). The essentials:
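In a human hepatic line (HepaRG), duplicate wells were treated 48 h with up to 100 uM chemical in half-log dilutions. Endpoint: CYP3A4 mRNA induction or loss relative to 0.5% DMSO vehicle, by qRT-PCR.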

Read-out in test [10]: DNA damage-inducible transcript 3 (DDIT3), DDIT3 (gene 1649)
The experiment in a line: LTEA_HepaRG_DDIT3: Life Technologies and Expression Analysis (LTEA) Assay for DNA damage-inducible transcript 3 (DDIT3) using HepaRG (AID 2283488). The gist of the method:
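HepaRG cells, 48 h after plating, exposed 48 h in serum-free induction medium to 8 half-log concentrations up to 100 uM in 0.5% DMSO, in duplicate. DDIT3 mRNA measured by TaqMan qRT-PCR, normalized to ACTB, GAPDH and POLR2A. Fitted bidirectionally against DMSO.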

Read-out in test [11]: Pro-epidermal growth factor (Homo sapiens) (UniProt P01133)
Briefly: LTEA_HepaRG_EGF: Life Technologies and Expression Analysis (LTEA) Assay for Epidermal growth factor (EGF) using HepaRG (AID 2283489). The gist of the method: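 EGF transcript measured by Fluidigm TaqMan qRT-PCR with three housekeeping genes for normalization, 48 h after dosing HepaRG cultures in duplicate (top 100 uM, half-log steps, 0.5% DMSO vehicle). Gain or loss relative to DMSO fitted.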

Read-out in test [12]: Early growth response protein 1 (EGR1) transcription factor, EGR1 (gene 1958)
The experiment in a line: LTEA_HepaRG_EGR1: Life Technologies and Expression Analysis (LTEA) Assay for Early growth response protein 1 (EGR1) transcription factor using HepaRG (AID 2283490). The gist of the method:
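Read-out is EGR1 mRNA level by qRT-PCR, normalized to three housekeeping genes and analysed for gain or loss of signal against 0.5% DMSO. Source cells: human HepaRG, treated 48 h at up to 100 uM in half-log dilutions.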

Read-out in test [13]: Ezrin (EZR), EZR (gene 7430)
Briefly: LTEA_HepaRG_EZR: Life Technologies and Expression Analysis (LTEA) Assay for Ezrin (EZR) using HepaRG (AID 2283491). The essentials:
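Gain or loss of EZR mRNA is scored relative to 0.5% DMSO in human HepaRG cultures treated 48 h with test chemicals in duplicate, eight half-log concentrations from 100 uM.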

Read-out in test [14]: Cytochrome P450 3A7 (Homo sapiens) (UniProt P24462)
Briefly: LTEA_HepaRG_CYP3A7: Life Technologies and Expression Analysis (LTEA) Assay for CYP3A7 using HepaRG (AID 2283492). The gist of the method: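 CYP3A7 transcript measured by qRT-PCR (ACTB, GAPDH, POLR2A normalization) after 48 h chemical exposure of HepaRG cells in duplicate. Eight half-log concentrations, maximum 100 uM, 0.5% DMSO vehicle; bidirectional curve fitting against DMSO baseline.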

Cytochrome P450 2C19 (Homo sapiens), sequence (P33261 whole entry, looked up): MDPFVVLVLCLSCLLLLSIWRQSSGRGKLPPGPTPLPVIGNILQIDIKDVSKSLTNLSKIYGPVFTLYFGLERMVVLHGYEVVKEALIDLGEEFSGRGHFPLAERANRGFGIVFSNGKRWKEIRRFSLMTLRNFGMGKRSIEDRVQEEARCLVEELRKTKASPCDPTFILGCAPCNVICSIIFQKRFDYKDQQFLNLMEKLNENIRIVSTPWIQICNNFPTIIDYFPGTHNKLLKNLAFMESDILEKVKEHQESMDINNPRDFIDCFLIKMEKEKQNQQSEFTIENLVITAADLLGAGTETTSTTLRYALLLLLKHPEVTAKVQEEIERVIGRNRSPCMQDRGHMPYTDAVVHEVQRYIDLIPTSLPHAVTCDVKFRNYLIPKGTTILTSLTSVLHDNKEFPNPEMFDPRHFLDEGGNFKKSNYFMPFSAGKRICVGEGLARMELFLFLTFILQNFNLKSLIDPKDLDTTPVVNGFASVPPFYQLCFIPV
Apoptosis regulator Bcl-2 (Homo sapiens), sequence (P10415 whole entry, looked up): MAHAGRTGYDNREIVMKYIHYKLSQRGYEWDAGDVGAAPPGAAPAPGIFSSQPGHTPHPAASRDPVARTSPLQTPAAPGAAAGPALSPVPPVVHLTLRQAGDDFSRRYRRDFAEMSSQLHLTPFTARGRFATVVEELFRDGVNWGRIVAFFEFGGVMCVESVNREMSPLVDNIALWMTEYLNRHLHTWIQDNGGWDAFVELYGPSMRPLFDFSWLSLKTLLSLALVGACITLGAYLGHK
Cytochrome P450 3A4 (Homo sapiens), sequence (P08684 whole entry, looked up): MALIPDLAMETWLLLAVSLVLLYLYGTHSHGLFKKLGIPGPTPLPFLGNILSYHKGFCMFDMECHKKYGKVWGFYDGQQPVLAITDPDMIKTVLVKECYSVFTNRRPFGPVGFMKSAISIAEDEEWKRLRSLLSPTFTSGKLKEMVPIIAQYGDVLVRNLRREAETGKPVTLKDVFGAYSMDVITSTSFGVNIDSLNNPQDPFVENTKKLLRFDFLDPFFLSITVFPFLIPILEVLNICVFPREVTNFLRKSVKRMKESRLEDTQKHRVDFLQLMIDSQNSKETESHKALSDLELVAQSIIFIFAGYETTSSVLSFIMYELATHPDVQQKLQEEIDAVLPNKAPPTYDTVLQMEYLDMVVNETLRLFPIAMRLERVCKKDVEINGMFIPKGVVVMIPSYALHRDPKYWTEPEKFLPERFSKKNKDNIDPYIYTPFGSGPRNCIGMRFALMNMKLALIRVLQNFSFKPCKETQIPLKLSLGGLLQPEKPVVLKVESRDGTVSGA
Cytochrome P450 3A7 (Homo sapiens), sequence (P24462 whole entry, looked up): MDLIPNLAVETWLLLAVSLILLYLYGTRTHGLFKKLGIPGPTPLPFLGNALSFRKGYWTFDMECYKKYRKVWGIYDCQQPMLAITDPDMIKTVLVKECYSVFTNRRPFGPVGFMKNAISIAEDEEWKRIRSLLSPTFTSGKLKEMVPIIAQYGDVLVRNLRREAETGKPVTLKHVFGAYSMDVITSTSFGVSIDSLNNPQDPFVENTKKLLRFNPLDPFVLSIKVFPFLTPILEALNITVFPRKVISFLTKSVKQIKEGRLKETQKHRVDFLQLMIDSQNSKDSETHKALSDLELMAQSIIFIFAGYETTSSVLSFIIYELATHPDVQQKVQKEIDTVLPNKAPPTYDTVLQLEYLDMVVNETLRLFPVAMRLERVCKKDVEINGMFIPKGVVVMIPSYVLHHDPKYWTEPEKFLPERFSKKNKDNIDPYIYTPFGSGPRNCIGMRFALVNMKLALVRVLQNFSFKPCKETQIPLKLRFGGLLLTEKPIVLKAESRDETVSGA
Caspase-3 (Homo sapiens), sequence (P42574 whole entry, looked up): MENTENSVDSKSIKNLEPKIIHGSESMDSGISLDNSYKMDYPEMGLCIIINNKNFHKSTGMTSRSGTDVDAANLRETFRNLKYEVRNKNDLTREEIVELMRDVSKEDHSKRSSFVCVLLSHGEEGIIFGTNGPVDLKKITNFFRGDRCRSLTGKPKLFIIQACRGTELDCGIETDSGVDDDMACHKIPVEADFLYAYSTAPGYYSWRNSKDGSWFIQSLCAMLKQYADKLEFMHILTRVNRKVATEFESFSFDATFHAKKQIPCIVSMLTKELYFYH

As to `COCCOCCOCCOC`, the call (with BCL2L11 (gene 10018); in [1]; in test [2]; in [3]; in the test with Caspase-3 (Homo sapiens); in test [4]) was inactive. The call (in test [5]; in test [6]; in test [7]; in [8]; with CYP2C8 (gene 1558); with CYP2C9 (gene 1559)) was inactive. Further, the outcome (with CYP2E1 (gene 1571); with CYP4A11 (gene 1579); in test [9]; in [10]; in [11]; in test [12]) was inactive. Further, the compound was classed as inactive in test [13] and in test [14].
On to `CC(C)CCCCCCCOC(=O)CCCCC(=O)OCCCCCCCC(C)C`, for which the result (in the test with BCL2L11 (gene 10018); in test [1]; in [2]; in test [3]; in the test with Caspase-3 (Homo sapiens); in test [4]) was inactive. Also, the compound was called inactive (in test [5]; in test [6]; in test [7]; in [8]; in the test with CYP2C8 (gene 1558); with CYP2C9 (gene 1559)). In addition, the outcome (with CYP2E1 (gene 1571); with CYP4A11 (gene 1579); in test [9]; in test [10]; in test [11]; in test [12]) was inactive. Besides, the compound was called inactive in test [13] and in test [14].
On to `Cc1c(-c2cccnc2)c2ccccc2n1CCCCC(=O)O`, for which the result (with BCL2L11 (gene 10018); in test [1]; in test [2]; in [3]; with Caspase-3 (Homo sapiens); in [4]) was inactive. Also, the compound was classed as inactive (in [6]; in test [8]; in the test with CYP2C8 (gene 1558); with CYP2C9 (gene 1559); in the test with CYP2E1 (gene 1571); in the test with CYP4A11 (gene 1579)). Besides, the outcome in [9], in test [10], in test [11], in [12] and in test [13] was inactive. For the same compound, the AC50 in [5] was 50 µM (active); in test [7], 35.9 µM (active); in test [14], 21.3 µM (active).
